{"source": "paper PMC11006913", "experiment_in_all_cases": "PBM; 200 nM protein, PBS", "details_in_all_cases": "dsDNA, one strand shown", "key": {"VENTX [1]": {"target": "T1, VENTX (Homo sapiens, UniProt O95231 78-163, R121Q)", "T1 sequence": "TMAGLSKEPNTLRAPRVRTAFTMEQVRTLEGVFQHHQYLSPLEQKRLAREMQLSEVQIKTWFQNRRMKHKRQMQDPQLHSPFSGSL"}, "HOXB9 [2]": {"target": "HOXB9 (Homo sapiens, UniProt P17482 171-250, T197M)", "sequence (P17482 171-250 T197M)": "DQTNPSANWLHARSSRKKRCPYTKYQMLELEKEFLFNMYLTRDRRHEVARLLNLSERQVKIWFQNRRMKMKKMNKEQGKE"}, "VENTX [3]": {"target": "T2, VENTX (Homo sapiens, UniProt O95231 78-163)", "T2 sequence": "T1 sequence with Q44R"}, "VENTX [4]": {"target": "T3, VENTX (Homo sapiens, UniProt O95231 78-163, Y115F)", "T3 sequence": "T1 sequence with Y38F, Q44R"}, "HOXB9 [5]": {"target": "HOXB9 (Homo sapiens, UniProt P17482 171-250)", "sequence (P17482 171-250)": "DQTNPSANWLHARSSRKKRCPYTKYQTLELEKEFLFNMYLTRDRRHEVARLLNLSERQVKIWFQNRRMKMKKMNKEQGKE"}, "HOXD13 [6]": {"target": "HOXD13 (Homo sapiens, UniProt P35453 263-343, T313R)", "sequence (P35453 263-343 T313R)": "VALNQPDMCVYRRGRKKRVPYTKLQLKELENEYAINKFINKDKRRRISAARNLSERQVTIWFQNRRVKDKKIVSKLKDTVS"}, "HOXD13 [7]": {"target": "HOXD13 (Homo sapiens, UniProt P35453 263-343)", "sequence (P35453 263-343)": "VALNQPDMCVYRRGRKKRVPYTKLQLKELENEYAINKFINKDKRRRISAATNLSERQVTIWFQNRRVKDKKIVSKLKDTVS"}, "HOXD13 [8]": {"target": "HOXD13 (Homo sapiens, UniProt P35453 263-343, T313A)", "sequence (P35453 263-343 T313A)": "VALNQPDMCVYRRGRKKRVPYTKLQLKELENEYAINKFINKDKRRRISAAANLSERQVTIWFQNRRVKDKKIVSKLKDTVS"}, "HOXB9 [9]": {"target": "HOXB9 (Homo sapiens, UniProt P17482 171-250, R186Q)", "sequence (P17482 171-250 R186Q)": "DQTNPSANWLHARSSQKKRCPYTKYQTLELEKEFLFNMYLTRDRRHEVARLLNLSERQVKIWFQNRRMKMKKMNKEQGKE"}, "HOXC9 [10]": {"target": "HOXC9 (Homo sapiens, UniProt P31274 178-260, K195R)", "sequence (P31274 178-260 K195R)": "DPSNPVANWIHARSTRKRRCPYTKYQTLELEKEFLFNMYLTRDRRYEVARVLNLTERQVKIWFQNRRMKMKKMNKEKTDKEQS"}, "HOXC9 [11]": {"target": "HOXC9 (Homo sapiens, UniProt P31274 178-260)", "sequence (P31274 178-260)": "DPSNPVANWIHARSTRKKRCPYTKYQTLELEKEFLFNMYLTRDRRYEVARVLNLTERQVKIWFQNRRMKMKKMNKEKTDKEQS"}, "HOXC9 [12]": {"target": "HOXC9 (Homo sapiens, UniProt P31274 178-260, R193K)", "sequence (P31274 178-260 R193K)": "as the sequence (P31274 178-260) above, with R16K counted along it"}, "HOXC9 [13]": {"target": "HOXC9 (Homo sapiens, UniProt P31274 178-260, R222W)", "sequence (P31274 178-260 R222W)": "as the sequence (P31274 178-260) above, with R45W counted along it"}, "HOXA4 [14]": {"target": "HOXA4 (Homo sapiens, UniProt Q00056 201-287, W262R)", "sequence (Q00056 201-287 W262R)": "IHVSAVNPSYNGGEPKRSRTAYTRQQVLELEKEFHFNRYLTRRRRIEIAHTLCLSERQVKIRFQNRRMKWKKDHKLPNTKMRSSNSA"}, "HOXA2 [15]": {"target": "HOXA2 (Homo sapiens, UniProt O43364 129-215, R185T)", "sequence (O43364 129-215 R185T)": "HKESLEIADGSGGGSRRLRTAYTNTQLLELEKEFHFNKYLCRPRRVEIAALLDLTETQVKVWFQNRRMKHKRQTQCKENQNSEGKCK"}, "HOXA4 [16]": {"target": "HOXA4 (Homo sapiens, UniProt Q00056 201-287, R217L)", "sequence (Q00056 201-287 R217L)": "as the sequence (Q00056 201-287 W262R) above, with R17L, R62W counted along it"}, "NKX2-6": {"target": "T4, NKX2-6 (Homo sapiens, UniProt A6NCS4 118-204, R150C)", "T4 sequence": "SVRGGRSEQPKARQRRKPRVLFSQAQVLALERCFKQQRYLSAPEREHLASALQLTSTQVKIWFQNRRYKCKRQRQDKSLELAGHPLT"}, "MSX2 [17]": {"target": "MSX2 (Homo sapiens, UniProt P35548 130-214, R199I)", "sequence (P35548 130-214 R199I)": "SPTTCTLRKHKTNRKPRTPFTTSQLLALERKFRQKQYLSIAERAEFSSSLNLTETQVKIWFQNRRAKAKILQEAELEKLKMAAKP"}, "HOXA2 [18]": {"target": "HOXA2 (Homo sapiens, UniProt O43364 129-215, R185K)", "sequence (O43364 129-215 R185K)": "as the sequence (O43364 129-215 R185T) above, with T57K counted along it"}, "HOXA4 [19]": {"target": "HOXA4 (Homo sapiens, UniProt Q00056 201-287)", "sequence (Q00056 201-287)": "as the sequence (Q00056 201-287 W262R) above, with R62W counted along it"}, "MSX2 [20]": {"target": "MSX2 (Homo sapiens, UniProt P35548 130-214)", "sequence (P35548 130-214)": "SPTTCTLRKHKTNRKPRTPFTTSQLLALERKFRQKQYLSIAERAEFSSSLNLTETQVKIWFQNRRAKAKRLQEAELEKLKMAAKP"}, "PROP1 [21]": {"target": "PROP1 (Homo sapiens, UniProt O75360 56-141)", "sequence (O75360 56-141)": "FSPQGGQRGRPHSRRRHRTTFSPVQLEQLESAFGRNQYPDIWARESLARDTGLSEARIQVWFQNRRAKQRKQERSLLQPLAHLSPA"}, "PROP1 [22]": {"target": "PROP1 (Homo sapiens, UniProt O75360 56-141, R99H)", "sequence (O75360 56-141 R99H)": "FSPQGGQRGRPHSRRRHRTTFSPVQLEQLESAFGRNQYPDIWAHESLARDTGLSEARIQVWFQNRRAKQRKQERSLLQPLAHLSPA"}, "VAX1 [23]": {"target": "VAX1 (Homo sapiens, UniProt Q5SQQ9 86-172)", "sequence (Q5SQQ9 86-172)": "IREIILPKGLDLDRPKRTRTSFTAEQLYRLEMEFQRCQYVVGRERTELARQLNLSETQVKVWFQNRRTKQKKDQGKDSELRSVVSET"}, "PROP1 [24]": {"target": "PROP1 (Homo sapiens, UniProt O75360 56-141, F88S)", "sequence (O75360 56-141 F88S)": "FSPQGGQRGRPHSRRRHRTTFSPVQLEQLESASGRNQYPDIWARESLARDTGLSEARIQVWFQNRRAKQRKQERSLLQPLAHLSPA"}, "MSX2 [25]": {"target": "MSX2 (Homo sapiens, UniProt P35548 130-214, F161Y)", "sequence (P35548 130-214 F161Y)": "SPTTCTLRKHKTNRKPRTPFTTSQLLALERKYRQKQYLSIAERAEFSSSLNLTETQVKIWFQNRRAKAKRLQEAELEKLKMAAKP"}, "VAX1 [26]": {"target": "VAX1 (Homo sapiens, UniProt Q5SQQ9 86-172, T142I)", "sequence (Q5SQQ9 86-172 T142I)": "as the sequence (Q5SQQ9 86-172) above, with T57I counted along it"}, "HOXA2 [27]": {"target": "HOXA2 (Homo sapiens, UniProt O43364 129-215, Y150S)", "sequence (O43364 129-215 Y150S)": "as the sequence (O43364 129-215 R185T) above, with Y22S, T57R counted along it"}, "HOXA4 [28]": {"target": "HOXA4 (Homo sapiens, UniProt Q00056 201-287, W262F)", "sequence (Q00056 201-287 W262F)": "as the sequence (Q00056 201-287 W262R) above, with R62F counted along it"}, "HOXA2 [29]": {"target": "HOXA2 (Homo sapiens, UniProt O43364 129-215)", "sequence (O43364 129-215)": "as the sequence (O43364 129-215 R185T) above, with T57R counted along it"}, "VAX1 [30]": {"target": "VAX1 (Homo sapiens, UniProt Q5SQQ9 86-172, K157R)", "sequence (Q5SQQ9 86-172 K157R)": "as the sequence (Q5SQQ9 86-172) above, with K72R counted along it"}}, "note": "Where a chain is given by its changes, count along the chain named."}
{"sequence": "AGAGGGGC", "values": [{"measurement": "binding signal", "setting": "VENTX [1]", "result": "8.19 upbm affinity estimate (log intensity, higher = more binding, comparable within an allelic series)"}, {"measurement": "binding signal", "setting": "HOXB9 [2]", "result": "8.56 upbm affinity estimate (log intensity, higher = more binding, comparable within an allelic series)"}, {"measurement": "binding signal", "setting": "VENTX [3]", "result": "8.3 upbm affinity estimate (log intensity, higher = more binding, comparable within an allelic series)"}, {"measurement": "binding signal", "setting": "VENTX [4]", "result": "8.07 upbm affinity estimate (log intensity, higher = more binding, comparable within an allelic series)"}, {"measurement": "binding signal", "setting": "HOXB9 [5]", "result": "8.46 upbm affinity estimate (log intensity, higher = more binding, comparable within an allelic series)"}, {"measurement": "binding signal", "setting": "HOXD13 [6]", "result": "9.48 upbm affinity estimate (log intensity, higher = more binding, comparable within an allelic series)"}, {"measurement": "binding signal", "setting": "HOXD13 [7]", "result": "9.71 upbm affinity estimate (log intensity, higher = more binding, comparable within an allelic series)"}, {"measurement": "binding signal", "setting": "HOXD13 [8]", "result": "9.59 upbm affinity estimate (log intensity, higher = more binding, comparable within an allelic series)"}, {"measurement": "binding signal", "setting": "HOXB9 [9]", "result": "8.41 upbm affinity estimate (log intensity, higher = more binding, comparable within an allelic series)"}]}
{"sequence": "CCCCATGC", "values": [{"measurement": "binding signal", "setting": "VENTX [1]", "result": "8.07 upbm affinity estimate (log intensity, higher = more binding, comparable within an allelic series)"}, {"measurement": "binding signal", "setting": "HOXC9 [10]", "result": "9.5 upbm affinity estimate (log intensity, higher = more binding, comparable within an allelic series)"}, {"measurement": "binding signal", "setting": "VENTX [3]", "result": "8.26 upbm affinity estimate (log intensity, higher = more binding, comparable within an allelic series)"}, {"measurement": "binding signal", "setting": "VENTX [4]", "result": "8.2 upbm affinity estimate (log intensity, higher = more binding, comparable within an allelic series)"}, {"measurement": "binding signal", "setting": "HOXC9 [11]", "result": "9.6 upbm affinity estimate (log intensity, higher = more binding, comparable within an allelic series)"}, {"measurement": "binding signal", "setting": "HOXC9 [12]", "result": "9.46 upbm affinity estimate (log intensity, higher = more binding, comparable within an allelic series)"}, {"measurement": "binding signal", "setting": "HOXC9 [13]", "result": "9.63 upbm affinity estimate (log intensity, higher = more binding, comparable within an allelic series)"}]}
{"sequence": "GCCAGGGC", "values": [{"measurement": "binding signal", "setting": "VENTX [1]", "result": "7.76 upbm affinity estimate (log intensity, higher = more binding, comparable within an allelic series)"}, {"measurement": "binding signal", "setting": "HOXA4 [14]", "result": "9.77 upbm affinity estimate (log intensity, higher = more binding, comparable within an allelic series)"}, {"measurement": "binding signal", "setting": "VENTX [3]", "result": "7.69 upbm affinity estimate (log intensity, higher = more binding, comparable within an allelic series)"}, {"measurement": "binding signal", "setting": "VENTX [4]", "result": "7.85 upbm affinity estimate (log intensity, higher = more binding, comparable within an allelic series)"}, {"measurement": "binding signal", "setting": "HOXA2 [15]", "result": "6.87 upbm affinity estimate (log intensity, higher = more binding, comparable within an allelic series)"}, {"measurement": "binding signal", "setting": "HOXA4 [16]", "result": "9.77 upbm affinity estimate (log intensity, higher = more binding, comparable within an allelic series)"}, {"measurement": "binding signal", "setting": "NKX2-6", "result": "9.13 upbm affinity estimate (log intensity, higher = more binding, comparable within an allelic series)"}, {"measurement": "binding signal", "setting": "MSX2 [17]", "result": "9.52 upbm affinity estimate (log intensity, higher = more binding, comparable within an allelic series)"}, {"measurement": "binding signal", "setting": "HOXA2 [18]", "result": "10.3 upbm affinity estimate (log intensity, higher = more binding, comparable within an allelic series)"}, {"measurement": "binding signal", "setting": "HOXA4 [19]", "result": "9.7 upbm affinity estimate (log intensity, higher = more binding, comparable within an allelic series)"}, {"measurement": "binding signal", "setting": "MSX2 [20]", "result": "9.44 upbm affinity estimate (log intensity, higher = more binding, comparable within an allelic series)"}, {"measurement": "binding signal", "setting": "PROP1 [21]", "result": "6.61 upbm affinity estimate (log intensity, higher = more binding, comparable within an allelic series)"}, {"measurement": "binding signal", "setting": "PROP1 [22]", "result": "6.73 upbm affinity estimate (log intensity, higher = more binding, comparable within an allelic series)"}, {"measurement": "binding signal", "setting": "VAX1 [23]", "result": "7.25 upbm affinity estimate (log intensity, higher = more binding, comparable within an allelic series)"}, {"measurement": "binding signal", "setting": "PROP1 [24]", "result": "6.44 upbm affinity estimate (log intensity, higher = more binding, comparable within an allelic series)"}, {"measurement": "binding signal", "setting": "MSX2 [25]", "result": "9.44 upbm affinity estimate (log intensity, higher = more binding, comparable within an allelic series)"}, {"measurement": "binding signal", "setting": "VAX1 [26]", "result": "7.16 upbm affinity estimate (log intensity, higher = more binding, comparable within an allelic series)"}, {"measurement": "binding signal", "setting": "HOXA2 [27]", "result": "10.4 upbm affinity estimate (log intensity, higher = more binding, comparable within an allelic series)"}, {"measurement": "binding signal", "setting": "HOXA4 [28]", "result": "9.81 upbm affinity estimate (log intensity, higher = more binding, comparable within an allelic series)"}, {"measurement": "binding signal", "setting": "HOXA2 [29]", "result": "6.74 upbm affinity estimate (log intensity, higher = more binding, comparable within an allelic series)"}, {"measurement": "binding signal", "setting": "VAX1 [30]", "result": "7.15 upbm affinity estimate (log intensity, higher = more binding, comparable within an allelic series)"}]}
{"sequence": "CCCCTCCC", "values": [{"measurement": "binding signal", "setting": "VENTX [1]", "result": "8.02 upbm affinity estimate (log intensity, higher = more binding, comparable within an allelic series)"}, {"measurement": "binding signal", "setting": "HOXC9 [10]", "result": "9.65 upbm affinity estimate (log intensity, higher = more binding, comparable within an allelic series)"}, {"measurement": "binding signal", "setting": "VENTX [3]", "result": "7.87 upbm affinity estimate (log intensity, higher = more binding, comparable within an allelic series)"}, {"measurement": "binding signal", "setting": "VENTX [4]", "result": "8.02 upbm affinity estimate (log intensity, higher = more binding, comparable within an allelic series)"}, {"measurement": "binding signal", "setting": "HOXC9 [11]", "result": "9.76 upbm affinity estimate (log intensity, higher = more binding, comparable within an allelic series)"}, {"measurement": "binding signal", "setting": "HOXD13 [6]", "result": "9.44 upbm affinity estimate (log intensity, higher = more binding, comparable within an allelic series)"}, {"measurement": "binding signal", "setting": "HOXC9 [12]", "result": "9.62 upbm affinity estimate (log intensity, higher = more binding, comparable within an allelic series)"}, {"measurement": "binding signal", "setting": "HOXD13 [7]", "result": "9.54 upbm affinity estimate (log intensity, higher = more binding, comparable within an allelic series)"}, {"measurement": "binding signal", "setting": "HOXD13 [8]", "result": "9.62 upbm affinity estimate (log intensity, higher = more binding, comparable within an allelic series)"}, {"measurement": "binding signal", "setting": "HOXC9 [13]", "result": "9.53 upbm affinity estimate (log intensity, higher = more binding, comparable within an allelic series)"}]}
